According to ChEMBL document CHEMBL3988442, “University of Dundee, Small-Polar-MMV Screening Library” (2021):
For some assays here: Measured potencies and affinities stand elsewhere.

Key:
Design in all cases: scale not given: direction of the effect not stated beside the values
[1] = target: Protein translocase subunit SecA (Escherichia coli (strain K12)) (UniProt P10408); test: Assay to Identify E. coli SecA ATPase Inhibitors; format: functional; conditions: 30 µM
[2] = target: T1, Ubiquitin-activating enzyme e1, putative (Leishmania donovani (strain BPK282A1)) (UniProt E9BSI1); test: Leishmania donovani Ubiquitin Activating Enzyme (LdE1); format: functional; conditions: 30 µM
T1 sequence (whole entry): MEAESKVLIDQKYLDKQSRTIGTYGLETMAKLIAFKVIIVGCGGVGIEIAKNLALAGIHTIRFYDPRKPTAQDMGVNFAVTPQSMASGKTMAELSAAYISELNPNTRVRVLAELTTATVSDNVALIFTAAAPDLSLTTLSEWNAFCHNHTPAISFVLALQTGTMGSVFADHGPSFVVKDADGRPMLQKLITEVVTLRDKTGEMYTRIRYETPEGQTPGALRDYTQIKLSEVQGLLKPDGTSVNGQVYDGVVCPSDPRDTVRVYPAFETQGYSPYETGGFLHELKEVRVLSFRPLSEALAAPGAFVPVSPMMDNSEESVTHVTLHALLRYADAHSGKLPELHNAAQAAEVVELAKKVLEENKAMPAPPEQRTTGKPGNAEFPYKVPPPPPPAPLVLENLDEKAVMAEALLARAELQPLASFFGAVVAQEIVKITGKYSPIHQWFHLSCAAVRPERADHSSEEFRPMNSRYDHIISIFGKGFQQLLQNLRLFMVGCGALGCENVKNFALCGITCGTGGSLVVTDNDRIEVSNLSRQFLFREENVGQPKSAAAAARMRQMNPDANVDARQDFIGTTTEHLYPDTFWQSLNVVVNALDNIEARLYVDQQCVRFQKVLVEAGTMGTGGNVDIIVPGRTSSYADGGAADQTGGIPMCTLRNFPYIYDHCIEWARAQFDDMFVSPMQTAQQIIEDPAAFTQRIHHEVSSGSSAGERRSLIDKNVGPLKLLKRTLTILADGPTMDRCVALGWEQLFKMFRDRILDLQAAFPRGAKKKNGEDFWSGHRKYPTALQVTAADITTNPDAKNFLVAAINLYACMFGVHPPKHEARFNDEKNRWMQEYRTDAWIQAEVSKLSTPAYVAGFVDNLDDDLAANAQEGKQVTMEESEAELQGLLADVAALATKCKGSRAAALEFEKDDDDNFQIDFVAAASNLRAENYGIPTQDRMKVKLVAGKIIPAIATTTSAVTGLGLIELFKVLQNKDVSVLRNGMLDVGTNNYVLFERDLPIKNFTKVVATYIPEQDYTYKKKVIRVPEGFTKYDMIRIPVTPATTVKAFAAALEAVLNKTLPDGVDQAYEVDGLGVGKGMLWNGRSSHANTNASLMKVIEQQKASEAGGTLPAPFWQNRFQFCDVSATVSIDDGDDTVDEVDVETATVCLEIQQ

[3] = target: AMP-activated protein kinase, AMPK (Homo sapiens) (UniProt P54646+O43741+P54619+Q9UGJ0+Q9Y478+Q13131+Q9UGI9); test: AMP-dependent Kinase enzyme assay. An in vitro enzyme assay that detects ADP turnover that is directly proportional to AMPK activity. This uses naive AMPK that is activated during the assay with MK-8722; format: functional; conditions: 30 µM
[4] = target: Sialic acid-binding Ig-like lectin 9 (Homo sapiens) (UniProt Q9Y336); test: Hs-Siglec9 ALPHAscreen SOP 20170721; conditions: 10 µM
Sialic acid-binding Ig-like lectin 9 (Homo sapiens), sequence (Q9Y336 whole entry): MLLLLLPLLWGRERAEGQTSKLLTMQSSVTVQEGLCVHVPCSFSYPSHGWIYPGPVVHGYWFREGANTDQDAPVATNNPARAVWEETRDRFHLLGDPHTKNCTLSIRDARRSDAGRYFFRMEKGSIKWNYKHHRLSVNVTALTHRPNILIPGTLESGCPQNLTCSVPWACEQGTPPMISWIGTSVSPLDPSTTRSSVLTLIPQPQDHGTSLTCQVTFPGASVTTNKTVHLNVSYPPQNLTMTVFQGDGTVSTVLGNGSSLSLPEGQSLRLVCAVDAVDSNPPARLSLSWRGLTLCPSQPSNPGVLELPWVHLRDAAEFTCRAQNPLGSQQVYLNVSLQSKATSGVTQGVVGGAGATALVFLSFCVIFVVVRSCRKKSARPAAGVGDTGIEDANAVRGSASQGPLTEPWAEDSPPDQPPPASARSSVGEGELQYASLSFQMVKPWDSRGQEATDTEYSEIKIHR

[5] = system: Trypanosoma cruzi; test: Trypanosoma cruzi phosphomannomutase and mannose-1-phosphate guanylyltransferase assay; format: functional; conditions: 10 µM
[6] = target: T2, Arginase-2, mitochondrial (Homo sapiens) (UniProt P78540); test: in vitro enzyme assay to detect the production of urea directly proportional to the activity of Arginase II; format: functional; conditions: 33.3 µM; also: in the data most compounds retested in dose-response had high values
T2 sequence (whole entry): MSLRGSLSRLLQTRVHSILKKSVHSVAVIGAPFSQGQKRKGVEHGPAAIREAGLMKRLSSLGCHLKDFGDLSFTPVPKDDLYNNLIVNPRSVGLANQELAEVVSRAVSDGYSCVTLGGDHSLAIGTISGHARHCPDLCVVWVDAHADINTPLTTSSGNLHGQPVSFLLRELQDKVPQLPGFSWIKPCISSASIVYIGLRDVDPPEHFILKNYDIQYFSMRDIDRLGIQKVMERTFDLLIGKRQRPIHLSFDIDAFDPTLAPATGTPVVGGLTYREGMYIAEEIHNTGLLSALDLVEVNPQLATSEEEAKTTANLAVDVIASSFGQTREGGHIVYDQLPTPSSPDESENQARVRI

[7] = target: T3, Proteasome subunit beta (Trypanosoma cruzi) (UniProt O96673); test: Trypanosoma cruzi proteasome chymotrypsin-like activity (TcProtChymo) assay.; also: in the data most compounds retested in dose-response had high values; format: functional; conditions: 9.37 µM
T3 sequence (whole entry): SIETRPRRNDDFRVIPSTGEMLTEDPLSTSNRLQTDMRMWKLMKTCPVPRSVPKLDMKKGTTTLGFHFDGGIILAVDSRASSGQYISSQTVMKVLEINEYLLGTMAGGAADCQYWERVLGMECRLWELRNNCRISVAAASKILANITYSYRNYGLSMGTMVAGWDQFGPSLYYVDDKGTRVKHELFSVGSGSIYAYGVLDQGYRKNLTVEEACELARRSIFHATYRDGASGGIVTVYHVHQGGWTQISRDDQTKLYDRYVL

[8] = species: Homo sapiens; test: To identify inhibition of the IFN signalling (Jak-Stat) pathway via expression of an eGFP reporter gene under the control of an IFN-stimulated response element (ISRE) containing MxA promoter.; format: functional; conditions: 30 µM
[9] = target: T4, Tyrosyl-tRNA synthetase, putative (Trypanosoma cruzi (strain CL Brener)) (UniProt Q4DSP6); test: Trypanosoma cruzi tyrosyl tRNA synthetase (TcYRS) _High Tyrosine SOP; format: functional; conditions: 30 µM; also: in the data most compounds retested in dose-response had high values
T4 sequence (whole entry): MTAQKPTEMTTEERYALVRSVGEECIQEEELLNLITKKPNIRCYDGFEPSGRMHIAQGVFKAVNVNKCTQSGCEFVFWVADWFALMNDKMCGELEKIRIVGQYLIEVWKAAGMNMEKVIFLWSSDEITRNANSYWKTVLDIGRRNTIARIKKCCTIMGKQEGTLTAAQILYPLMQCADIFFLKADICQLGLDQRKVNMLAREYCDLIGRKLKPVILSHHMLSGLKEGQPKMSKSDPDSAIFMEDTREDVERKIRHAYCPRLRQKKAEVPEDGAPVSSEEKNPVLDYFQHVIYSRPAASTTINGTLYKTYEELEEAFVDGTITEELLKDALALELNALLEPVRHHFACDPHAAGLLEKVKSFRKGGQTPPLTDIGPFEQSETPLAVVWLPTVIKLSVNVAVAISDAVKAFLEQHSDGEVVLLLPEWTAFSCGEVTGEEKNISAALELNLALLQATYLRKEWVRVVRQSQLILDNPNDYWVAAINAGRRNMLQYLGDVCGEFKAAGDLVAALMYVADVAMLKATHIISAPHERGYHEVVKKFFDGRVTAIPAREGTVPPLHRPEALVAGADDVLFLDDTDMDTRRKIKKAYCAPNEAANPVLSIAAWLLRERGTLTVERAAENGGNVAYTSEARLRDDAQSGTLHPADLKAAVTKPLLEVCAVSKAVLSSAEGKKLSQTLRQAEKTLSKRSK

[10] = target: T4, Tyrosyl-tRNA synthetase, putative (Trypanosoma cruzi (strain CL Brener)); test: Trypanosoma cruzi tyrosyl tRNA synthetase (TcYRS) SOP; format: functional; conditions: 30 µM
[11] = target: Chromo domain-containing protein 1 (Saccharomyces cerevisiae (strain ATCC 204508 / S288c) (Baker's yeast)) (UniProt P32657); test: ScCHD-1 Enzyme Inhibition Assay; format: functional; conditions: 30 µM; also: in the data most compounds retested in dose-response had high values
Chromo domain-containing protein 1 (Saccharomyces cerevisiae (strain ATCC 204508 / S288c) (Baker's yeast)), sequence (P32657 whole entry, the tested form may be a part): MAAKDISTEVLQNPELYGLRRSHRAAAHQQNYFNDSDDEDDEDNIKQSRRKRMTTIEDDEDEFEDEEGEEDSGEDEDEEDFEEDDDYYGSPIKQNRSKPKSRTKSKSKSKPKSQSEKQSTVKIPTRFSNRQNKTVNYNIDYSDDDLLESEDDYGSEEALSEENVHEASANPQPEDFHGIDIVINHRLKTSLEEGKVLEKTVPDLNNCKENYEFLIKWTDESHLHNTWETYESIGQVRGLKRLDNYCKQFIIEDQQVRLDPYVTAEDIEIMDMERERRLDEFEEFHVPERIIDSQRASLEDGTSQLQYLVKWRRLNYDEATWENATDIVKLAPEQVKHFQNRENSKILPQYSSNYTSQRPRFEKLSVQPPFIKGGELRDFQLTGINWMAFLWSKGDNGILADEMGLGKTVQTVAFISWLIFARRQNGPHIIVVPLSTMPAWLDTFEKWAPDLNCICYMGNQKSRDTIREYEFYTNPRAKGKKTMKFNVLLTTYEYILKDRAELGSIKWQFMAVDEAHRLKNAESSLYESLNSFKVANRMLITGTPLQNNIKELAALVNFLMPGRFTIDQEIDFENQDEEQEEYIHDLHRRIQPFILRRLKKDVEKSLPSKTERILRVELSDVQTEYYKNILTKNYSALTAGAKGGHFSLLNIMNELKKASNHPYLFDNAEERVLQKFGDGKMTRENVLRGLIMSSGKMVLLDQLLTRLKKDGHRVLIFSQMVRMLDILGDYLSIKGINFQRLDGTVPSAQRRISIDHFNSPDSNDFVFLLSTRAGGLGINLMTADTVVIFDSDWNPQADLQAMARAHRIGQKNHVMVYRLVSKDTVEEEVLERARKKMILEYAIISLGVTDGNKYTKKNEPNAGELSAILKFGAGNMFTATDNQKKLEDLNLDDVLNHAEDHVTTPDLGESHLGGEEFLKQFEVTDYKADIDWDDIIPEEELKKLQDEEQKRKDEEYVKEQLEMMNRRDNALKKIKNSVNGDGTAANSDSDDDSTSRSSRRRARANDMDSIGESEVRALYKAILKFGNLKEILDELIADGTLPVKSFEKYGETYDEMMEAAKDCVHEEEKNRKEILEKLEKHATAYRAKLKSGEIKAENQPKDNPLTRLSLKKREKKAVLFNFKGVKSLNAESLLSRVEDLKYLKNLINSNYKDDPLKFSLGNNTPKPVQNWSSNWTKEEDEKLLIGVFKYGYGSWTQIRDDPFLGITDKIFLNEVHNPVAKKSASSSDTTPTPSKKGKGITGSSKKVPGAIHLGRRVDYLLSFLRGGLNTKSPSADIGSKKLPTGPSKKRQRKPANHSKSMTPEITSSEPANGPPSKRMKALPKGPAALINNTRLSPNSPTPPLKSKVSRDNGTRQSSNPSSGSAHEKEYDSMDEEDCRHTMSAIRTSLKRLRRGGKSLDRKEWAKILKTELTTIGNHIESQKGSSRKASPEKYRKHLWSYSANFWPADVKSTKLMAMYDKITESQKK

Protein translocase subunit SecA (Escherichia coli (strain K12)), sequence (P10408 whole entry): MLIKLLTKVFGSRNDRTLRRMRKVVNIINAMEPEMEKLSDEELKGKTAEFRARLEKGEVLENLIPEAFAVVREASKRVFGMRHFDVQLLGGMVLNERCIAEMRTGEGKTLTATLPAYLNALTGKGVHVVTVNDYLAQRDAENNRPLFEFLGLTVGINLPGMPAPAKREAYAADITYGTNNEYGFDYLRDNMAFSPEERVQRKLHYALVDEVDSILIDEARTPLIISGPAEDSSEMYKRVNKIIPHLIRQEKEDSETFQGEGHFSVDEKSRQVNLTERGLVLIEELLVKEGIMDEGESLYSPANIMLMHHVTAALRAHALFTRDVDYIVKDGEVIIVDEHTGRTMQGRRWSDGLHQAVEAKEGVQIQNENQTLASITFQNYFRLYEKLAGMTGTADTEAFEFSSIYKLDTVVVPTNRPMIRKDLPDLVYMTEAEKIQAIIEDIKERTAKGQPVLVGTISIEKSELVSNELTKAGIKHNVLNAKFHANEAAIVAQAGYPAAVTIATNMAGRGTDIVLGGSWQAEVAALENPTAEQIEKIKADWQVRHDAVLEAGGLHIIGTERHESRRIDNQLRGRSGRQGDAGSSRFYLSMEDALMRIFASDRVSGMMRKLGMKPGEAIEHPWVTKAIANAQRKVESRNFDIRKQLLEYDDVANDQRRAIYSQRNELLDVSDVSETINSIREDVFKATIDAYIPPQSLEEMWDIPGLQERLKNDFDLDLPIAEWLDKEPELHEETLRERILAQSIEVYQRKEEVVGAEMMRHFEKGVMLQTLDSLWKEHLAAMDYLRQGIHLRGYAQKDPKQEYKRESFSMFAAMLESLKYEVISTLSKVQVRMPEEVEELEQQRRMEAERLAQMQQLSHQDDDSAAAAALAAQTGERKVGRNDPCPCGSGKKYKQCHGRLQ

Compound	Percent Effect [1]	Percent Effect [2]	Percent Effect [3]	Percent Effect [4]	Percent Effect [5]	Percent Effect [6]	Percent Effect [7]	Percent Effect [8]	Percent Effect [9]	Percent Effect [10]	Percent Effect [11]
CS(=O)(=O)c1ccc(C(O)CN2CCC(c3ccn[nH]3)CC2)cc1 (stereo unspecified)	-2.89%	15.2%	-2.45%	-1.3%	-2.17%	4.94%	5.32%	-11.8%	5.42%	16.5%	-6.15%
O=C1CC(c2cccc(O)c2)c2c(c(C(=O)O)cn2-c2ccccc2)N1 (stereo unspecified)	-3.46%	1.33%	-385%	1.46%	-3.34%	-5.81%	14.6%	7.35%	0%	-5.13%	-11.7%
Cc1c(C(=O)NCC2CCCO2)nnn1-c1cccc2c1CCN(C)C2 (stereo unspecified)	-7.71%	2.63%	-11.9%	-4.47%	-1.27%	2.37%	6.42%	27.2%	-1.06%	-2.6%	88%
CCN1CCN(C2CCN(Cc3c(C)noc3C)CC2)C1=O	-8.32%	15.2%	-5.02%	13.7%	4.44%	-0.38%	6.8%	3.4%	6.4%	16.5%	-7.48%
Cc1nsc(NC(=O)N2CCC(C(C)(C)O)CC2)n1	1.56%	5.41%	-3.48%	-1.81%	-8.11%	1.74%	14.2%	5.12%	1.07%	6.17%	-3.72%
Cn1cc(CCC(=O)N2C[C@H]3CC[C@@H]2CN(Cc2ccccc2)C3)cn1	-5.96%	4.17%	9.13%	-7.5%	-1.07%	-3.53%	8.77%	-28.4%	1.05%	5.13%	-1.41%
Cc1nc(C)c(C(=O)N2CCC(Nc3cccnc3)CC2)s1	0.905%	-2.74%	-10.4%	50.9%	-3.37%	8.38%	14.5%	-5.72%	2.08%	3.7%	-3.74%
CC(C)COCC(NC(=O)c1ccccn1)c1ccco1 (stereo unspecified)	-2.06%	13.5%	-1.56%	0.407%	4.62%	-8.02%	5.04%	5.29%	9.36%	16.1%	-8.79%
O=C(Cc1ccc2c(c1)OCCO2)NCCc1nnc2n1CCC2	-2.17%	24.3%	22.3%	-3.07%	3.87%	-7.62%	10.8%	2.82%	4.43%	18.5%	-9.97%
O=C(O)c1ccc(S(=O)(=O)Nc2ccc(Cl)c(F)c2)c(F)c1	-2.14%	-2.7%	-7.96%	15.3%	1.04%	1.6%	-1.08%	8.28%	-13.3%	-18.5%	-4.26%
CC1c2ncc(CNC(=O)C3CC3)n2CCN1Cc1cnn(C)c1 (stereo unspecified)	-0.181%	8%	-3.48%	-1.35%	6.56%	-55.4%	13.8%	5.07%	3.12%	12.5%	-7.95%
COc1cccc2c1ccn2CC(=O)N[C@@H](CCSC)C(=O)O	1.36%	-1.33%	-55.8%	3.95%	-0.197%	-7.57%	11.5%	-11.4%	4.23%	-30.8%	-0.515%
COc1ccc(C)cc1CN(C)Cc1nc2c(cnn2C)c(=O)[nH]1	-1.35%	18.4%	1.85%	2.21%	2.52%	-4.32%	7.02%	7.09%	9.36%	23.5%	-5.71%
N#Cc1cc(NC(=O)c2ccsc2)ccc1N1CCC(O)CC1	-2.1%	13.5%	-3.83%	18.9%	5.99%	12.9%	19.3%	27.8%	4.76%	14.6%	-1.54%
COCC1CN(C(=O)c2ccoc2C)Cc2nccn2C1 (stereo unspecified)	-6.75%	0%	10.2%	-5.59%	-6.3%	0.233%	2.03%	12.3%	-3.19%	1.28%	-4.85%
CC(C)Cc1noc(CN2CCN(C(=O)c3ccco3)CC2)n1	1.31%	2.74%	2.5%	1.08%	3.17%	0%	8.99%	5.51%	5.21%	8.64%	-2.76%
